# Assay results taken from paper PMC5540273 (PLoS ONE, 2017).
# Where “and” joins values, the source holds several entries; their conditions need not be identical. Equal entries are not always repeated. Where two headings read alike, the source gives them in different places.
# Legend:
# ERBB2 = details: n = 1
# ERBB3 = details: concentration: 1 μM, replicates: in singlicate; n = 1
# ERBB4 = details: n = 1
# ERK1 = tested on: T1, ERK1; details: concentration: 1 μM, replicates: in singlicate; n = 1
# T1 construct: gene MAPK3
# ERK2 = tested on: T2, ERK2; details: concentration: 1 μM, replicates: in singlicate; n = 1
# T2 construct: gene MAPK1
# ERK3 = tested on: T3, ERK3; details: n = 1
# T3 construct: gene MAPK6
# ERK4 = tested on: T4, ERK4; details: n = 1
# T4 construct: gene MAPK4
# ERK5 = tested on: T5, ERK5; details: concentration: 1 μM, replicates: in singlicate; n = 1
# T5 construct: gene MAPK7
# ERK8 = tested on: T6, ERK8; details: concentration: 1 μM, replicates: in singlicate; n = 1
# T6 construct: gene MAPK15
# ERN1 = details: n = 1
# FAK = tested on: T7, FAK; details: concentration: 1 μM, replicates: in singlicate; n = 1
# T7 construct: gene PTK2
# FER = details: n = 1
# FES = details: concentration: 1 μM, replicates: in singlicate; n = 1
# FGFR1 = details: concentration: 1 μM, replicates: in singlicate; n = 1
# FGFR2 = details: concentration: 1 μM, replicates: in singlicate; n = 1
# FGFR3 = details: n = 1
# FGFR4 = details: n = 1
# FGR = details: n = 1
# FLT1 = details: n = 1
# FLT3-autoinhibited = details: concentration: 1 μM, replicates: in singlicate; n = 1
# [1] = concentration: 1 μM, replicates: in singlicate
# [2] = concentration: 1 μM,replicates: in singlicate, 1 µM
# 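Note: KINOMEscan kinase panel screen.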
structure (smiles),measurement,setting,value
Cc1ccc(C(=O)Nc2ccc(Nc3ccnc4cc(-c5ccccn5)ccc34)cc2O)cc1.Cl [GW440146],%Inh,ERBB2; [1],38%
same,%Inh,ERBB3,0%
same,%Inh,ERBB4; [1],31%
same,%Inh,ERK1,5%
same,%Inh,ERK2,0%
same,%Inh,ERK3; [1],0%
same,%Inh,ERK4; [1],10%
same,%Inh,ERK5,0%
same,%Inh,ERK8,0%
same,%Inh,ERN1; [1],0%
same,%Inh,FAK,0%
same,%Inh,FER; [1],30%
same,%Inh,FES,0%
same,%Inh,FGFR1,1%
same,%Inh,FGFR2,0%
same,%Inh,FGFR3; [1],0%
same,%Inh,FGFR4; [1],0%
same,%Inh,FGR; [1],59%
same,%Inh,FLT1; [1],28%
same,%Inh,FLT3-autoinhibited,0%
O=C1NC(=O)C(N2CCc3ccccc32)=C1c1ccccc1Cl [SB-373598],%Inh,ERBB2; [1],26%
same,%Inh,ERBB3,0%
same,%Inh,ERBB4; [1],0%
same,%Inh,ERK1,17%
same,%Inh,ERK2,0%
same,%Inh,ERK3; [1],23%
same,%Inh,ERK4; [1],11%
same,%Inh,ERK5,0%
same,%Inh,ERK8,0%
same,%Inh,ERN1; [1],13%
same,%Inh,FAK,0%
same,%Inh,FER; [1],34%
same,%Inh,FES,15%
same,%Inh,FGFR1,7%
same,%Inh,FGFR2,15%
same,%Inh,FGFR3; [1],33%
same,%Inh,FGFR4; [1],9%
same,%Inh,FGR; [1],21%
same,%Inh,FLT1; [1],6%
same,%Inh,FLT3-autoinhibited,0%
COc1cccc(NC(=O)NC2CCN(c3ccnc(Nc4ccc(F)cc4)n3)C2)c1 (centres unmarked) [GSK1379721],%Inh,ERBB2; [1],28%
same,%Inh,ERBB3,0%
same,%Inh,ERBB4; [1],7%
same,%Inh,ERK1,0%
same,%Inh,ERK2,0%
same,%Inh,ERK3; [1],0%
same,%Inh,ERK4; [1],21%
same,%Inh,ERK5,0%
same,%Inh,ERK8,0%
same,%Inh,ERN1; [1],19%
same,%Inh,FAK,0%
same,%Inh,FER; [1],0%
same,%Inh,FES,0%
same,%Inh,FGFR1,0%
same,%Inh,FGFR2,0%
same,%Inh,FGFR3; [1],6%
same,%Inh,FGFR4; [1],1%
same,%Inh,FGR; [1],0%
same,%Inh,FLT1; [1],11%
same,%Inh,FLT3-autoinhibited,0%
Cl.NC(=O)c1cccc(Nc2nccc(Nc3ccc(Oc4cccc(Cl)c4)c(Cl)c3)n2)c1 [GW659008],%Inh,ERBB2; [1],79%
same,%Inh,ERBB3,82%
same,%Inh,ERBB4; [1],55%
same,%Inh,ERK1,3%
same,%Inh,ERK2,0%
same,%Inh,ERK3; [1],15%
same,%Inh,ERK4; [1],0%
same,%Inh,ERK5,61%
same,%Inh,ERK8,0%
same,%Inh,ERN1; [1],19%
same,%Inh,FAK,0%
same,%Inh,FER; [1],9%
same,%Inh,FES,0%
same,%Inh,FGFR1,18%
same,%Inh,FGFR2,0%
same,%Inh,FGFR3; [1],0%
same,%Inh,FGFR4; [1],0%
same,%Inh,FGR; [1],52%
same,%Inh,FLT1; [1],36%
same,%Inh,FLT3-autoinhibited,0%
COc1ccccc1-c1ccc2c(NC(=O)C3CC3)n[nH]c2n1 [SB-711239],%Inh,ERBB2; [1],0%
same,%Inh,ERBB3,22%
same,%Inh,ERBB4; [1],23%
same,%Inh,ERK1,3%
same,%Inh,ERK2,3%
same,%Inh,ERK3; [1],0%
same,%Inh,ERK4; [1],0%
same,%Inh,ERK5,0%
same,%Inh,ERK8,0%
same,%Inh,ERN1; [1],0%
same,%Inh,FAK,0%
same,%Inh,FER; [1],4%
same,%Inh,FES,22%
same,%Inh,FGFR1,0%
same,%Inh,FGFR2,12%
same,%Inh,FGFR3; [1],8%
same,%Inh,FGFR4; [1],10%
same,%Inh,FGR; [1],26%
same,%Inh,FLT1; [1],6%
same,%Inh,FLT3-autoinhibited,0%
Cc1cccc(-c2nc(-c3ccc(S(C)(=O)=O)cc3)sc2-c2ccnc(NCCc3ccccc3)c2)c1,%Inh,ERBB2; [1],0%
same,%Inh,ERBB3,3%
same,%Inh,ERBB4; [1],0%
same,%Inh,ERK1,0%
same,%Inh,ERK2,0%
same,%Inh,ERK3; [1],19%
same,%Inh,ERK4; [1],7%
same,%Inh,ERK5,5%
same,%Inh,ERK8,14%
same,%Inh,ERN1; [1],0%
same,%Inh,FAK,0%
same,%Inh,FER; [1],0%
same,%Inh,FES,0%
same,%Inh,FGFR1,5%
same,%Inh,FGFR2,1%
same,%Inh,FGFR3; [1],0%
same,%Inh,FGFR4; [1],0%
same,%Inh,FGR; [1],0%
same,%Inh,FLT1; [1],18%
same,%Inh,FLT3-autoinhibited,0%
Cn1ccc2ncnc(Oc3ccc(NC(=O)Nc4ccccc4)cc3)c21,%Inh,ERBB2; [1],14%
same,%Inh,ERBB3,10%
same,%Inh,ERBB4; [1],0%
same,%Inh,ERK1,0%
same,%Inh,ERK2,0%
same,%Inh,ERK3; [1],0%
same,%Inh,ERK4; [1],12%
same,%Inh,ERK5,9%
same,%Inh,ERK8,0%
same,%Inh,ERN1; [1],2%
same,%Inh,FAK,8%
same,%Inh,FER; [1],16%
same,%Inh,FES,5%
same,%Inh,FGFR1,14%
same,%Inh,FGFR2,0%
same,%Inh,FGFR3; [1],0%
same,%Inh,FGFR4; [1],11%
same,%Inh,FGR; [1],0%
same,%Inh,FLT1; [1],89%
same,%Inh,FLT3-autoinhibited,48%
COc1ccc(CNC(=O)NC2CCN(c3ccnc(Nc4cc(OC)c(OC)c(OC)c4)n3)C2)cc1 (centres unmarked) [GSK1379748],%Inh,ERBB2; [1],0%
same,%Inh,ERBB3,27%
same,%Inh,ERBB4; [1],9%
same,%Inh,ERK1,0%
same,%Inh,ERK2,0%
same,%Inh,ERK3; [1],0%
same,%Inh,ERK4; [1],0%
same,%Inh,ERK5,0%
same,%Inh,ERK8,0%
same,%Inh,ERN1; [1],0%
same,%Inh,FAK,0%
same,%Inh,FER; [1],0%
same,%Inh,FES,7%
same,%Inh,FGFR1,0%
same,%Inh,FGFR2,2%
same,%Inh,FGFR3; [1],9%
same,%Inh,FGFR4; [1],15%
same,%Inh,FGR; [1],14%
same,%Inh,FLT1; [1],20%
same,%Inh,FLT3-autoinhibited,3%
Cc1ccccc1-n1cnc2c(N)ncnc21 [SKF-97510],%Inh,ERBB2; [1],0%
same,%Inh,ERBB3,0%
same,%Inh,ERBB4; [1],0%
same,%Inh,ERK1,0%
same,%Inh,ERK2,0%
same,%Inh,ERK3; [1],2%
same,%Inh,ERK4; [1],0%
same,%Inh,ERK5,0%
same,%Inh,ERK8,0%
same,%Inh,ERN1; [1],0%
same,%Inh,FAK,0%
same,%Inh,FER; [1],4%
same,%Inh,FES,0%
same,%Inh,FGFR1,0%
same,%Inh,FGFR2,0%
same,%Inh,FGFR3; [1],0%
same,%Inh,FGFR4; [1],0%
same,%Inh,FGR; [1],0%
same,%Inh,FLT1; [1],0%
same,%Inh,FLT3-autoinhibited,0%
CSc1nn2c(=O)cc(N3CCOCC3)nc2n1Cc1cccc(C(F)(F)F)c1C [GSK2363608],%Inh,ERBB2; [2],0% and 10%
same,%Inh,ERBB3,0%
same,%Inh,ERBB4; [2],28% and 37%
same,%Inh,ERK1,0%
same,%Inh,ERK2,0%
same,%Inh,ERK3; [2],7% and 0%
same,%Inh,ERK4; [2],54% and 22%
same,%Inh,ERK5,0%
same,%Inh,ERK8,0%
same,%Inh,ERN1; [2],3% and 1%
same,%Inh,FAK,0%
same,%Inh,FER; [2],25% and 1%
same,%Inh,FES,0%
same,%Inh,FGFR1,0%
same,%Inh,FGFR2,0%
same,%Inh,FGFR3; [2],17% and 4%
same,%Inh,FGFR4; [2],5% and 14%
same,%Inh,FGR; [2],31% and 32%
same,%Inh,FLT1; [2],26% and 10%
same,%Inh,FLT3-autoinhibited,0%
